Whole data set: some 68,000 sequences, median “fluorescence intensity (a.u.)” near 9,100, cut for the highest 2% near 16,000. The list comes from a sample in which the highest values are over-represented; it also holds similar and randomly drawn sequences.
target: OsWRKY34 (Oryza sativa, UniProt Q0JBA9 1-250); assay: protein-binding microarray (RPBM); PBS, 2% BSA, 51.3 ng/ul salmon testes DNA, 50 uM zinc acetate, 200 nM TF, 25 C, 1 h; high values mean tight binding; conditions: protein: recombinant; tags: N-terminal polyhistidine and DsRed monomer fusion (pET32a); label: CyDye5-dUTP incorporated in the synthesized complementary strand; 3' TTTTT single-stranded linker to array surface; dsDNA, one strand shown
Outline: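 In PBS with 2% BSA, salmon testes DNA and 50 µM zinc acetate, 200 nM protein was incubated on a custom Agilent array at 25 °C for 1 h and then washed off. The array had been made double-stranded by primer extension with Cy5-dUTP and blocked with 2% BSA. The proteins were transcription factors fused N-terminally to polyhistidine and DsRed, expressed in E. coli BL21-CodonPlus and purified on Ni–NTA. The binding signal is per-feature fluorescence intensity (arbitrary units) from an Axon 4000B scanner.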

OsWRKY34, sequence (Q0JBA9 entry or part of it): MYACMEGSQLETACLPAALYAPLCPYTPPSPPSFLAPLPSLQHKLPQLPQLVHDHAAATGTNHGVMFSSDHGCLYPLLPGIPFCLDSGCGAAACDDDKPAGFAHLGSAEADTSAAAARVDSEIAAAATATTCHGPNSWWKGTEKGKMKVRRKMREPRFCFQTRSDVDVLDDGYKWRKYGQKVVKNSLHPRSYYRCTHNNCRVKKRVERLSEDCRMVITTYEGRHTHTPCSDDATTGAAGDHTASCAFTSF

Row | Sequence | binding signal
1 | GAATTTTGCTTTGGTTCAACCTTTTTTCTCTTCTTTCTCTCGGAGTCACCTAGTGCAG | 9740 fluorescence intensity (a.u.)
2 | ACAGTACGCTACTATTCATACGCTAAATTTGTCTTTTTTACGGAGTCACCTAGTGCAG | 9830 fluorescence intensity (a.u.)
3 | TATATGTTTGGCGCTCAAAACCTAATAGTAGTTCTTATGTCGGAGTCACCTAGTGCAG | 8300 fluorescence intensity (a.u.)
4 | GTCTACTTGTTTGGTGTAATTTATTTTTTTTCTTTCGCTTCGGAGTCACCTAGTGCAG | 9740 fluorescence intensity (a.u.)
5 | TCCTGTCGTATGTCTTCACCACCACACAAACAATGCTTCTCGGAGTCACCTAGTGCAG | 9550 fluorescence intensity (a.u.)
6 | GTTGACTTTTTGACAAACGTTTGACTTTTCGTCTTATTCACGGAGTCACCTAGTGCAG | 17400 fluorescence intensity (a.u.)
7 | CTACTTGTGCTGTGTCTTTGTTTTTCTTTCACATTTCTAGCGGAGTCACCTAGTGCAG | 14300 fluorescence intensity (a.u.)
8 | ACCTCTAACCGCCACTAGTTTTTTATACTCTTCTCTATAGCGGAGTCACCTAGTGCAG | 8470 fluorescence intensity (a.u.)
9 | CTTTTTGTTTTGGCCTTGACGTCGTGTTCACCGCCTCTACCGGAGTCACCTAGTGCAG | 11800 fluorescence intensity (a.u.)
10 | TTCGCGCGCTGCTCGCTCGCTTGGTTGGTTGGTTGATTGCCGGAGTCACCTAGTGCAG | 15200 fluorescence intensity (a.u.)
11 | GTTTGACTTTTTTACTAGTCAAACTTATTTAAGTTTGACCCGGAGTCACCTAGTGCAG | 17500 fluorescence intensity (a.u.)
12 | GTTGGGGAGCGCGGCGGGGCGTCGGAGGAGTTGACAGGAGCGGAGTCACCTAGTGCAG | 8910 fluorescence intensity (a.u.)
13 | CACCGTTGATTTTTTTAAATATGTTTGACCGTTCGTTTTACGGAGTCACCTAGTGCAG | 12000 fluorescence intensity (a.u.)
14 | CAGATGGTCTGGTGGTCGGCGGAGGTCCCGGCGCGCGCGTCGGAGTCACCTAGTGCAG | 8360 fluorescence intensity (a.u.)
15 | GAGGTCCCGTCGCTCCGGCGAGCTCCCGCCATCCGCCTCGCGGAGTCACCTAGTGCAG | 8630 fluorescence intensity (a.u.)
16 | TAATGTATTCCGGCAAATGAATATGTTGTTTGACTTTTTTCGGAGTCACCTAGTGCAG | 10300 fluorescence intensity (a.u.)
17 | AAAGTTTTTTGTCGTTGTTTGTTTTCCAGTATTTGCTTTTCGGAGTCACCTAGTGCAG | 18000 fluorescence intensity (a.u.)
18 | CCCGCGTCTCGGCCCTCTCCGTCCTCGTTGCTTCCGACGCCGGAGTCACCTAGTGCAG | 8780 fluorescence intensity (a.u.)
19 | GCTGCCTATTCCATACAAATTTCGTAGGTTCATTTCCAACCGGAGTCACCTAGTGCAG | 10000 fluorescence intensity (a.u.)
20 | AGGAGCCAGACTTAGTTGGTGTAAGCCATTTACTAGTTGACGGAGTCACCTAGTGCAG | 22800 fluorescence intensity (a.u.)
21 | ATTTGTCTCTTTCGCGTCGTCTCTAACCTAACGTCCCAGACGGAGTCACCTAGTGCAG | 13100 fluorescence intensity (a.u.)

Row | Sequence | binding signal
22 | ATTATTAATAAAACTCATTCTATAACTCTGGACTAATTCGCGGAGTCACCTAGTGCAG | 8200 fluorescence intensity (a.u.)
23 | CAACGTTGACCCGGGTTGACCCACGGTTCTTCAACAAATGCGGAGTCACCTAGTGCAG | 20700 fluorescence intensity (a.u.)
24 | ATTATAAGTTGTTTCTTCTTAGGTTGTGTTTAGTTCCTTGCGGAGTCACCTAGTGCAG | 9250 fluorescence intensity (a.u.)
25 | ATGCCGCTCTATCTCTCTCTCTCTCTCTCTCTCTCTCTCTCGGAGTCACCTAGTGCAG | 9760 fluorescence intensity (a.u.)
26 | AAATATTTGACGCCGTTGACTTTCTTAAACATGTTTAACTCGGAGTCACCTAGTGCAG | 15700 fluorescence intensity (a.u.)
27 | GCATCCGTGTCCTTTGCCGAAGCCGAAGGCCCGCTCTCTCCGGAGTCACCTAGTGCAG | 8900 fluorescence intensity (a.u.)
28 | CGCTCGGCGGTGAGGTGGAGGTGGAGGTGGGTGGGAGATGCGGAGTCACCTAGTGCAG | 12900 fluorescence intensity (a.u.)
29 | ACCGAAAGTTCAATTTGGTCCTTTACATTTTATTTTGTCCCGGAGTCACCTAGTGCAG | 8240 fluorescence intensity (a.u.)
30 | GACTGGGCCGTTGACCAGACGTGTACCCCACCGGCCAGTCCGGAGTCACCTAGTGCAG | 9290 fluorescence intensity (a.u.)
31 | TTTTTGTCTTATTGTTTTGTTTATTTTATTTCAGTTTATTCGGAGTCACCTAGTGCAG | 9760 fluorescence intensity (a.u.)
32 | ACGTCCAAATCACATTATATCAGTTCCTGTTTGTAACCGCCGGAGTCACCTAGTGCAG | 8550 fluorescence intensity (a.u.)
33 | CGATCGATCGATCGCGCGCCTCCGCCTATAAATTCTTGCCCGGAGTCACCTAGTGCAG | 8230 fluorescence intensity (a.u.)
34 | CTGAACATGTTGTTCAGTTGGCCTCGTTTTCTCACCTTTGCGGAGTCACCTAGTGCAG | 9320 fluorescence intensity (a.u.)
35 | GTCTCACTCTCCCAATCCGCCTCGGCCCGAGCGCGCGCGCCGGAGTCACCTAGTGCAG | 9530 fluorescence intensity (a.u.)
36 | GCTGCCCGCTCTAATCTGTTTTGTCTCCATCTGCTATGATCGGAGTCACCTAGTGCAG | 8950 fluorescence intensity (a.u.)
37 | CTGGTCAGAGTCCCCAACCAAAAGCATTTCTCCTGCCTTCCGGAGTCACCTAGTGCAG | 8660 fluorescence intensity (a.u.)
38 | CATCCGACCTCAACTCCTCTGTCCTCTACTACGCATCTCTCGGAGTCACCTAGTGCAG | 14100 fluorescence intensity (a.u.)
39 | GGGATCTGAGGCGCGTTTCTTAATTTGCCTTCTCTTTGAGCGGAGTCACCTAGTGCAG | 9220 fluorescence intensity (a.u.)
40 | AATTAGTTTCTTGCTTCTTCTTTTTTCTTTTCTTTTTCATCGGAGTCACCTAGTGCAG | 8210 fluorescence intensity (a.u.)
41 | CAGATCGACTCGACTCGACCAGGTTCTCTCGTTTTTACTCCGGAGTCACCTAGTGCAG | 9940 fluorescence intensity (a.u.)
42 | GTTTTGACTTTGGTCAAAGTCAAACTAATTCAAGTTAGACCGGAGTCACCTAGTGCAG | 17600 fluorescence intensity (a.u.)

— publication PMC7819943, “Rice protein-binding microarrays: a tool to detect cis-acting elements near promoter regions in rice”
